Reference: PubChem BioAssay (NCI)
This is part of a sample that, as a whole, favours compounds with a hit. Of some 83,000 tested, about 20% had one in any assay.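 Cell lines were cultured in 96-well plates, exposed to a single compound concentration, and assessed for percent growth 48 hours later.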 Calls of active or inactive are those of the source. Rule for the calls: active = growth percent below 10; inactive = the rest.

Tests used:
Test in all cases: NCI-60 one-dose screen, 48 h (100 = growth as untreated, 0 = no growth, -100 = all killed)
Conditions in all cases: 10 µM unless noted
NCI-H23 lung = test system: NCI-H23 lung
NCI-H322M lung = test system: NCI-H322M lung
HOP-62 NSCLC = test system: HOP-62 NSCLC
NCI-H460 lung = test system: NCI-H460 lung
HOP-92 NSCLC = test system: HOP-92 NSCLC
NCI-H522 lung = test system: NCI-H522 lung
A549/ATCC NSCLC = test system: A549/ATCC NSCLC
786-0 renal = test system: 786-0 renal
COLO 205 colon = test system: COLO 205 colon
DU-145 prostate = test system: DU-145 prostate
K-562 leukemia = test system: K-562 leukemia
MALME-3M melanoma = test system: MALME-3M melanoma
MDA-MB-231 breast = test system: MDA-MB-231 breast
RXF 393 renal = test system: RXF 393 renal
SF-268 CNS = test system: SF-268 CNS
SF-295 CNS = test system: SF-295 CNS
SF-539 CNS = test system: SF-539 CNS
UACC-257 melanoma = test system: UACC-257 melanoma
M14 melanoma = test system: M14 melanoma
HCT-15 colon = test system: HCT-15 colon

Measured: growth

COc1cc(NC(=O)CCSc2nc3ccccc3c(=O)n2Cc2ccccc2)cc(OC)c1OC
active: NCI-H522 lung 4.12%
inactive: NCI-H23 lung 89.7% | NCI-H322M lung 75.8% | HOP-62 NSCLC 92.8% | NCI-H460 lung 94.6% | HOP-92 NSCLC 54.5% | A549/ATCC NSCLC 72.7% | 786-0 renal 83.4% | COLO 205 colon 118% | DU-145 prostate 97.5% | K-562 leukemia 81.2% | MALME-3M melanoma 82% | MDA-MB-231 breast 64.9% | RXF 393 renal 92.3% | SF-268 CNS 81.9% | SF-295 CNS 75.3% | SF-539 CNS 72.9% | UACC-257 melanoma 89.5% | M14 melanoma 94.7% | HCT-15 colon 92.5%

O=c1c(-c2nc3ccccc3[nH]2)cc2ccccc2n1Cc1cn(Cc2ccc(N3CCOCC3)cc2)nn1
inactive: NCI-H23 lung 76.5% | NCI-H322M lung 68.8% | HOP-62 NSCLC 16.3% | NCI-H460 lung 55.3% | HOP-92 NSCLC 75.9% | NCI-H522 lung 28% | A549/ATCC NSCLC 74.8% | 786-0 renal 57.1% | COLO 205 colon 83.7% | DU-145 prostate 36.9% | K-562 leukemia 100% | MALME-3M melanoma 64.2% | MDA-MB-231 breast 71.5% | RXF 393 renal 35.7% | SF-268 CNS 22.6% | SF-295 CNS 95.4% | SF-539 CNS 52.6% | UACC-257 melanoma 78.7% | M14 melanoma 80.1% | HCT-15 colon 78.6%

NCCNc1nc2ccc(F)cc2c2c(=O)c3cc(F)ccc3sc12
inactive: NCI-H23 lung 70.9% | NCI-H322M lung 60.6% | HOP-62 NSCLC 56.5% | HOP-92 NSCLC 17.4% | NCI-H522 lung 30.9% | A549/ATCC NSCLC 43.7% | 786-0 renal 58.6% | MALME-3M melanoma 99% | RXF 393 renal 52.3% | SF-268 CNS 48.9% | SF-295 CNS 82.3% | SF-539 CNS 73.6% | UACC-257 melanoma 79.4% | M14 melanoma 15.7% | HCT-15 colon 20.9%
active: NCI-H460 lung -54.7% | COLO 205 colon -52.2% | DU-145 prostate 7.23% | K-562 leukemia -44.2% | MDA-MB-231 breast 6.98%

O=C(CN1C(=O)/C(=C\c2ccc(Cl)cc2)SC1=S)Nc1ncc(Cc2ccc(Cl)cc2)s1
inactive: NCI-H23 lung 100% | NCI-H322M lung 107% | HOP-62 NSCLC 105% | NCI-H460 lung 100% | HOP-92 NSCLC 101% | NCI-H522 lung 89.5% | A549/ATCC NSCLC 108% | 786-0 renal 106% | COLO 205 colon 110% | DU-145 prostate 106% | K-562 leukemia 105% | MALME-3M melanoma 99.4% | MDA-MB-231 breast 104% | RXF 393 renal 110% | SF-268 CNS 97.4% | SF-295 CNS 101% | SF-539 CNS 94.3% | UACC-257 melanoma 104% | M14 melanoma 102% | HCT-15 colon 103%

CC[C@]1(O)C[C@@H]2CN(CCc3c([nH]c4ccccc34)[C@@](C(=O)OC)(c3cc4c(cc3OC)N(C)[C@H]3[C@@](O)(C(=O)OC)[C@H](OC(=O)CCCBr)[C@]5(CC)C=CCN6CC[C@]43[C@@H]65)C2)C1
active: NCI-H460 lung 5.85% | HOP-92 NSCLC -0.264% | NCI-H522 lung -27% | COLO 205 colon -53.2% | DU-145 prostate 5.82% | K-562 leukemia 8.93% | MDA-MB-231 breast -16.5% | SF-295 CNS 8.8% | SF-539 CNS -10.4% | M14 melanoma -11%
inactive: NCI-H23 lung 33.1% | NCI-H322M lung 38.7% | HOP-62 NSCLC 29.2% | A549/ATCC NSCLC 15.2% | 786-0 renal 10.4% | MALME-3M melanoma 39.4% | RXF 393 renal 34.2% | SF-268 CNS 21.2% | UACC-257 melanoma 62% | HCT-15 colon 10.5%

COCCN(C(=O)Cc1cccs1)C(C(=O)NCc1ccc(OC)cc1)c1ccc(C(C)C)cc1 (stereo not given)
inactive: NCI-H23 lung 86.4% | NCI-H322M lung 92.2% | HOP-62 NSCLC 97.8% | NCI-H460 lung 78.2% | NCI-H522 lung 80.7% | A549/ATCC NSCLC 87.2% | 786-0 renal 95% | COLO 205 colon 104% | DU-145 prostate 63.5% | K-562 leukemia 77% | MALME-3M melanoma 72.2% | MDA-MB-231 breast 71.4% | RXF 393 renal 88.5% | SF-268 CNS 57.8% | SF-295 CNS 84.3% | SF-539 CNS 93.3% | UACC-257 melanoma 122% | M14 melanoma 106% | HCT-15 colon 95.7%
active: HOP-92 NSCLC -3.71%

COc1ccc2sc(N(Cc3cccnc3)C(=O)c3ccc(C#N)cc3)nc2c1
inactive: NCI-H23 lung 96.3% | NCI-H322M lung 101% | HOP-62 NSCLC 94.4% | NCI-H460 lung 101% | HOP-92 NSCLC 60.7% | NCI-H522 lung 124% | A549/ATCC NSCLC 81.9% | 786-0 renal 69.8% | COLO 205 colon 84% | DU-145 prostate 93.5% | K-562 leukemia 16.4% | MALME-3M melanoma 60.9% | MDA-MB-231 breast 71.5% | RXF 393 renal 92.8% | SF-268 CNS 87.7% | SF-295 CNS 35.6% | SF-539 CNS 70.5% | M14 melanoma 25.4% | HCT-15 colon 66.1%
active: UACC-257 melanoma -46.3%

O=C(Nc1ccc(F)cc1F)c1cc(I)ccc1O
active: NCI-H23 lung 8.86% | NCI-H322M lung 8.13% | HOP-62 NSCLC 2.05% | NCI-H460 lung 6.03% | HOP-92 NSCLC -20% | NCI-H522 lung -12.4% | A549/ATCC NSCLC 6.86% | K-562 leukemia 9.06% | MALME-3M melanoma -17.6% | RXF 393 renal -1.12% | SF-295 CNS 1.39% | UACC-257 melanoma -9.13%
inactive: 786-0 renal 12.3% | COLO 205 colon 77.8% | DU-145 prostate 19.1% | MDA-MB-231 breast 35.2% | SF-268 CNS 16.1% | SF-539 CNS 13.3% | M14 melanoma 16.7% | HCT-15 colon 15.9%
